From PubChem BioAssay
Cycloheximide cs: counter-screen for Shiga toxin inhibitors: cycloheximide protein synthesis inhibition; AID 2314; cell reporter, cycloheximide protein synthesis inhibition counterscreen; max response, %; hit rate 12% among 300,000; in the data active = max response mostly above about 13%, no sharp cut-off; inactive = mostly below about 14%; also: read at 38.3 µM for the half of the compounds with a filed dose; 0% is about no effect
HCV inhibitor: inhibitors of hepatitis C virus infection; Huh7.5.1 HCVcc-Cre infection, luciferase reporter, 44 h; hit rate 3.4% among 340,000; Potency, µM (doses to about 41.8 µM), without a hit: at the highest dose activity change, negative = inhibition, most hits filed as inhibitors; active = well fitted inhibition curve with a large enough effect; inconclusive = small, poorly fitted or top-dose-only effect, or another doubt; inactive = no such curve, though single readings can be large or run the other way; also: potency is read from the fitted curve at half-maximal effect; % is scaled to controls: 0 for no effect and ±100 for the full control effect
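HCVcc-Cre virus at an moi near 0.5 was added right after compound to cells cultured 4 h from seeding (1,000 cells/well). Luciferase activity was determined 44 h later, 15 min after substrate addition at RT.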
MARV entry inh: inhibitors of Marburg virus binding or cell entry; Potency, µM (titrated, usually from 37.8 µM), without a hit: at the highest dose activity change, negative = inhibition, most hits filed as inhibitors; hit rate 1.8% among 300,000; AID 540276; Marburg virus pseudotyped entry inhibition, cell reporter; calls by dose curve; tested in HEK293 cells; also: potency is read from the fitted curve at half-maximal effect; % is scaled to controls: 0 for no effect and ±100 for the full control effect
Shiga toxin inh: Shiga toxin inhibition; inhibition, % at 38.7 µM; hit rate 9.2% among 290,000; Vero cells, Shiga toxin protein synthesis inhibition reporter; in the data active = inhibition mostly above about 28%, no sharp cut-off; inactive = mostly below about 43%; also: 0% is about no effect
LASV entry inh: Lassa virus entry inhibition; Lassa virus pseudotype entry inhibition, cell reporter; Potency, µM (series often up to 37.9 µM), inactives show at the highest dose activity change, negative = inhibition, most hits filed as inhibitors; hit rate 1.2% among 300,000; AID 540256; calls by dose curve; tested in HEK293 cells; also: potency is read from the fitted curve at half-maximal effect; % is scaled to controls: 0 for no effect and ±100 for the full control effect; nearly all actives have a fitted effect of over 50% in size
FMDV antiviral: antivirals against foot and mouth disease virus. Potency, µM (series often up to 57.9 µM), inactives show top-dose activity change, negative = inhibition, actives largely listed as inhibitors. FMDV antiviral cell-based qHTS. hit rate 1.2% among 410,000; calls by dose curve; tested in HEK293T cells; also: read-out not given here; potency is read from the fitted curve at half-maximal effect; % is scaled to controls: 0 for no effect and ±100 for the full control effect; nearly all actives have a fitted effect of over 45% in size
Active calls of the source: *; ? = inconclusive; nt = no result shown; + = active, no number; [ ] = remark or other dose. The list is not random: actives were taken first. Their share in the collection is about 13%.

SMILES | Cycloheximide cs | HCV inhibitor | MARV entry inh | Shiga toxin inh | LASV entry inh | FMDV antiviral
CCC(=O)c1ccc(OCC(=O)Nc2ccc(N3CCOCC3)cc2N2CCOCC2)cc1 | 1.6 | -1.0% | nt | -8.1 | nt | 9.3%
COc1ccc(CCc2nnc(CCC(=O)NCC3CCCO3)o2)cc1 (stereo not drawn) | 7.0 | 23.0% | -2.5%[46.1 µM] | 12.8 | -22.5%[46.1 µM] | 9.5%
Cc1noc(NS(=O)(=O)c2ccc(NC(=O)c3cccc(S(=O)(=O)Nc4ccccc4F)c3)cc2)c1C | nt | 1.8% | 23.6% | nt | ? | -8.8%
C1=C(c2c[nH]c3ccccc23)CCN(Cc2ccccc2)C1 | 7.0 | ? | nt | 9.7 | nt | -11.2%
Cc1[nH]nc(NNC(=O)c2ccccc2)c1[N+](=O)[O-] | -1.3 | 24.8% | 5.8%[46.1 µM] | 21.7 | 2.4%[46.1 µM] | 7.9%
O=C(Cc1ccc(Br)cc1)c1ccc(O)cc1O | 48.9* | 17.0% | 8.9% | 185.6* | ? | 36.0%
CN(C)CCCNC(=O)C[C@H]1C[C@H](C(=O)N2CCOCC2)[C@@]2(CCC3CCCC3)c3[nH]c4cc(-c5ccco5)ccc4c3CCN2C1=O | nt | 7.94µM* | nt | nt | nt | -24.6%
Cc1nc(C)c(-c2csc(N)n2)s1 | -1.3 | 19.4% | -1.0% | -10.2 | 12.9% | 14.4%
COc1ccc(-n2c(-c3ccc(C)cc3)nc3ccccc3c2=O)cc1 | 31.6* | -21.1% | 16.9% | 58.5* | -19.5% | 18.0%
Cc1c(C(=O)Nc2cccnc2Cl)oc2ccccc12 | 25.7* | 5.5% | 16.3%[46.1 µM] | 81.3* | ? | 0.0%
O=C(Nc1cccc2ccccc12)c1cnccn1 | 31.0* | -4.7% | ? | 62.0* | 26.0% | 32.0%
Cc1ccc(/C=N/NC(=O)NN(C)c2ncc(C(F)(F)F)cc2Cl)cc1 | -0.4 | -11.5% | ? | -8.0 | ? | -28.3%
Cc1ccc2nc(N3C(=O)C(O)=C(C(=O)c4ccco4)C3c3ccc(O)cc3)sc2c1 (stereo not drawn) | 15.7* | nt | nt | 34.6 | nt | nt
Cc1ccc(C2=NO[C@@](CC(=O)O)(C(=O)Nc3ccc4c(c3)OCCO4)C2)cc1 | 128.9* | 16.5% | ? | 117.4* | 26.4%[46.1 µM] | 7.0%
Cc1ccc(C(=O)Nc2ccc(N3CCN(C)CC3)cc2)c(Cl)c1 | 42.2* | -3.2% | ? | 62.4* | 16.8%[46.1 µM] | 15.3%
CCc1ccc(CN(C)C(=O)c2cccc(S(=O)(=O)Nc3ccccc3OC)c2)cc1 | nt | -28.6% | ? | nt | ? | 49.0%
O=C(Cc1ccc([N+](=O)[O-])cc1)c1ccc(O)cc1O | 16.2* | 13.7% | nt | 61.2* | nt | 23.5%
Cc1nc(N)sc1-c1csc(Nc2ccccn2)n1 | 33.9* | -24.0% | ? | 122.2* | ? | -25.0%
COc1ccccc1-n1cnc2c(c1=O)c1nc3ccccc3nc1n2CCc1ccccc1 | -6.2 | 3.8% | 19.7% | -12.4 | 16.5% | -27.9%
C=CCc1cccc(/C=N/NC(=O)c2ccccc2Br)c1O | 10.4 | 14.1µM* | nt | 50.2* | nt | -22.3%
COc1ccc(NC(=O)CN(C)C(=O)CC2CCCC2)cc1 | nt | -17.9% | 11.5%[46.1 µM] | nt | -5.7% | -17.0%
CC(C)OCCCn1c(=O)c2ccccc2n2c(CCC(=O)N3CCN(c4ccccn4)CC3)nnc12 | -2.2 | ? | nt | 8.5 | nt | -21.1%
CCC1(c2ccccc2)NC(=S)N(c2ccc(C)c(C)c2)N1 (stereo not drawn) | 39.7* | -7.4% | 26.9%[46.1 µM] | 36.0* | 8.1% | 63.1%
COc1ccccc1N1CCN(C(=O)c2ccc3c(c2)N(Cc2ccccc2)C(=O)c2ccccc2S3(=O)=O)CC1 | nt | nt | 8.91µM* | nt | -22.8%[46.1 µM] | 4.0%
CCOC(=O)c1c(-c2ccc(C)s2)csc1NC(=O)c1ccco1 | 0.4 | nt | 3.8% | 18.8 | nt | nt
O=C(O)c1nn(CCOc2ccccc2F)c(=O)c2ccccc12 | 12.0* | -5.3% | -0.8%[46.1 µM] | 25.8 | -61.5% | -10.4%
Cc1nc(SCC(=O)Nc2ccc(S(=O)(=O)N3CCOCC3)cc2)c2c(C)c(C)sc2n1 | nt | 7.08µM* | ? | nt | 1.12µM* | -20.9%
Cc1cc(C(=O)Nc2c(C)nn(Cc3ccc(F)cc3)c2C)on1 | 0.6 | 3.0% | nt | 35.6 | nt | -8.1%
COC(=O)c1cn(Cc2cccc(C)c2)nn1 | -1.4 | 34.3% | ? | -2.4 | -17.5% | -3.7%
Cc1ccc(/C=C/C(=O)NC(C)c2ccccc2)cc1 (stereo not drawn) | -2.9 | 1.4% | 9.3% | 23.5 | 11.2µM* | 9.8%
